Results filed as inconclusive are left out. Calls of active or inactive are those of the source. How the source made its calls: active means hit-call score of the fitted dose curve at least 0.9, where 1 is the maximum; inconclusive means response in the unintended direction; inactive means score below 0.9.

In this assay the target is Cellular tumor antigen p53 (Homo sapiens) (UniProt P04637). Put plainly: TOX21_p53_BLA_p4_ratio: Tox21 HCT-116 p53 Agonism Beta-lactamase Assay, Ratio, Phase 4 (AID 2283601). Put shortly: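 HCT-116 p53 beta-lactamase reporter cells (4000/well) preincubated 5 h, then compound (217-fold dilution of DMSO stock) for 16 h at 37C. CCF4-AM substrate added 2 h at room temperature; 460/530 nm emission ratio fitted upward versus DMSO.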
Sequence of Cellular tumor antigen p53 (Homo sapiens) (P04637 whole entry, looked up): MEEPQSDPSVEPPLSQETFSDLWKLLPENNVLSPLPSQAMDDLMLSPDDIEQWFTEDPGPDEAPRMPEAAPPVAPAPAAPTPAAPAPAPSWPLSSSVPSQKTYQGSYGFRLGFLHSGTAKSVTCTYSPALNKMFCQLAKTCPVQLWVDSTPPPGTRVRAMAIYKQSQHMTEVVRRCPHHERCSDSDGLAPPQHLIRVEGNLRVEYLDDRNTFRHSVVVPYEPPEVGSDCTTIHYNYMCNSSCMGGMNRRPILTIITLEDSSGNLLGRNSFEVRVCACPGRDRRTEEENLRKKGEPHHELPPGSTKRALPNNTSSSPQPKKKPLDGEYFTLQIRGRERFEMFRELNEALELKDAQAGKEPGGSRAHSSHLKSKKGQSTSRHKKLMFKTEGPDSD
As to `CON=C(C(=O)N[C@@H]1C(=O)N2C(C(=O)O)=C(COC(N)=O)CS[C@H]12)c1ccco1`, the outcome was inactive.
Turning to `C[C@H]1O[C@@H](n2cc(F)c(=O)[nH]c2=O)[C@H](O)[C@@H]1O`, the AC50 was 27.5 µM (active).
Consider `O=C(O)c1cc(=O)c2c3nc4ccccc4oc-3cc(=O)c2[nH]1`, for which the outcome was inactive.
Turning to `CO[C@@]12[C@H](COC(N)=O)C3=C(C(=O)C(C)=C(N)C3=O)N1C[C@@H]1N[C@@H]12`, the half-maximal activity concentration (AC50) was 20.8 µM (active).
As to `CCN(CC)CCOc1ccc(-c2nc3cc(Cl)ccc3s2)cc1`, the outcome was inactive.
In the case of `Cc1c(Cl)cccc1Nc1ccccc1C(=O)O`, the AC50 is 17.7 µM (active).
For `CO[C@H]1/C=C/O[C@@]2(C)Oc3c(C)c(O)c4c(O)c(cc(O)c4c3C2=O)NC(=O)/C(C)=C\C=C\[C@H](C)[C@H](O)[C@@H](C)[C@@H](O)[C@@H](C)[C@H](OC(C)=O)[C@@H]1C`, the outcome was inactive.
The same measure, in the same setting: then `COc1ccccc1N1CCN(CC(O)COc2cccc3ccccc23)CC1` (stereo not given), with “inactive”; and `CN(C)c1nc(N(C)C)nc(N(C)C)n1`, with “inactive”.
On the same count and under the same terms, then `NC(=O)c1ccccc1C(N)=O`, with “inactive”.
The same measure, in the same setting: then `OC[C@@H](O)[C@@H](O[C@@H]1O[C@H](CO)[C@H](O)[C@H](O)[C@H]1O)[C@H](O)[C@@H](O)CO`, with “inactive”; and `NCCS`, with “inactive”.
Consider `CCCCCCCCCCCCCCC(=O)O`, for which the outcome was inactive.
Still for that read-out and setting: next, `CCCCCCCCCCCCCCCCCC(=O)OC[C@@H](O)[C@H]1OC[C@H](O)[C@H]1O`: “inactive”; `Cc1ccc2nc(N)[nH]c(=O)c2c1Sc1ccncc1`: “inactive”; `COc1cccc2c1[C@@H]1CN(CCCCn3c(=O)[nH]c4c(sc5ncc(-c6ccccc6)nc54)c3=O)C[C@@H]1CO2`: “inactive”.
As for `CCOC(=O)C=CC(=O)O`, the result was inactive.
Turning to `O=C(Nc1ccc(Br)cc1)c1cc(Br)c(Br)s1`, the outcome was inactive.
Regarding `CCC(C)(C)c1ccc(CC(C)CN2C[C@@H](C)O[C@@H](C)C2)cc1` (stereo not given in full), the outcome was inactive.
On the same count and under the same terms, then `O=C(O)COC(=O)Cc1ccccc1Nc1c(Cl)cccc1Cl`, with “inactive”.
Still for that read-out and setting: then `C=CC(=O)O`, with “inactive”; and `CCC(C)n1ncn(-c2ccc(N3CCN(c4ccc(OC[C@H]5CO[C@](Cn6cncn6)(c6ccc(Cl)cc6Cl)O5)cc4)CC3)cc2)c1=O` (stereo not given in full), with “inactive”; and `NCCCC[C@H](NC(=O)[C@@H]1CCCN1C(=O)[C@@H]1CSSC[C@H](N)C(=O)N[C@@H](Cc2ccc(O)cc2)C(=O)N[C@@H](Cc2ccccc2)C(=O)N[C@@H](CCC(N)=O)C(=O)N[C@@H](CC(N)=O)C(=O)N1)C(=O)NCC(N)=O`, with “inactive”.
With `C=C1/C(=C\C=C2/CCC[C@]3(C)[C@@H]([C@H](C)CCCC(C)(C)O)CC[C@@H]23)C[C@@H](O)C[C@@H]1O`, the AC50 is 26.1 µM (active).
On the same count and under the same terms, then `C=CCNC1=C2C[C@@H](C)C[C@H](OC)[C@H](O)[C@@H](C)/C=C(\C)[C@H](OC(N)=O)[C@@H](OC)/C=C\C=C(/C)C(=O)NC(=CC1=O)C2=O`, with 0.147 µM (active); and `O[C@@H](CNC[C@H](O)[C@H]1CCc2cc(F)ccc2O1)[C@@H]1CCc2cc(F)ccc2O1`, with 43.4 µM (active).
Turning to `O=C(O)c1ccc(Cl)c(Cl)c1`, the outcome was inactive.
As for `Cc1ccc(S(=O)(=O)NC(=O)NN2CC3CCCC3C2)cc1` (stereo not given), the outcome was inactive.
Still for that read-out and setting: then `Cn1cnc2c(F)c(Nc3ccc(Br)cc3Cl)c(C(=O)NOCCO)cc21`, with “inactive”.
Same read-out and setting: next, `CC1=CC(C)(C)Nc2ccccc21`: “inactive”.
`COc1cccc2c1C(=O)c1c(O)c3c(c(O)c1C2=O)C[C@@](O)(C(=O)CO)C[C@@H]3O[C@H]1C[C@H](N)[C@H](O[C@@H]2CCCCO2)[C@H](C)O1`: the concentration at half-maximal activity (AC50) is 7.58 µM (active).
With `CC(C)COC(=O)COc1cc(Cl)c(Cl)cc1Cl`, the outcome was inactive.
In the case of `CCCCNc1cc(C(=O)O)cc(S(N)(=O)=O)c1Oc1ccccc1`, the outcome was inactive.
On the same count and under the same terms, then `Oc1ccc(Cl)c2cccnc12`, with “inactive”.
Still for that read-out and setting: next, `Cc1cc(-c2ccc(N=Nc3cc(S(=O)(=O)O)c4ccccc4c3N)c(C)c2)ccc1N=Nc1cc(S(=O)(=O)O)c2ccccc2c1N`: “inactive”; `CC1(C)C[C@@H]1C(=O)N/C(=C\CCCCSC[C@H](N)C(=O)O)C(=O)O`: “inactive”; `O[C@@H]([C@H](O)[C@H](O)CBr)[C@H](O)CBr`: “inactive”.
Same read-out and setting: then `Cc1cc(O)c(C(C)C)cc1Cl`, with “inactive”.
Take `Cc1cc(O)c2c(c1)O[C@@]1(C)CC[C@H]3C(C)(C)CCCC34CO[C@@H]2[C@H]41` (stereo not given in full): the AC50 is 43.4 µM (active).
As to `CN1[C@@H]2CC[C@H]1CC(OC(=O)C(O)c1ccccc1)C2` (stereo not given in full), the result was inactive.

In general, AC50 refers to the concentration at which the activity in the assay is half-maximal.

Values taken from PubChem BioAssay (EPA / NIEHS).
